For six sequences, binding signal results are on record in paper PMC7862700, “An all-to-all approach to the identification of sequence-specific readers for epigenetic DNA modifications on cytosine”.

Assay in all cases: DAPPL (digital affinity profiling via proximity ligation, sequencing); 10 mM Tris-HCl pH 7.5, 50 mM NaCl, 1 mM DTT, 4% glycerol, room temperature, 30 min; GST-TFs on glutathione beads, 16-mer random dsDNA library, 0.1% formaldehyde crosslink after washing; high values mean tight binding
Holding throughout (settings): protein: recombinant; tags: N-terminal GST; dsDNA, one strand shown

Experiment [1] has as its target T1, ERF (Homo sapiens, UniProt P50548 1-548).
T1 sequence: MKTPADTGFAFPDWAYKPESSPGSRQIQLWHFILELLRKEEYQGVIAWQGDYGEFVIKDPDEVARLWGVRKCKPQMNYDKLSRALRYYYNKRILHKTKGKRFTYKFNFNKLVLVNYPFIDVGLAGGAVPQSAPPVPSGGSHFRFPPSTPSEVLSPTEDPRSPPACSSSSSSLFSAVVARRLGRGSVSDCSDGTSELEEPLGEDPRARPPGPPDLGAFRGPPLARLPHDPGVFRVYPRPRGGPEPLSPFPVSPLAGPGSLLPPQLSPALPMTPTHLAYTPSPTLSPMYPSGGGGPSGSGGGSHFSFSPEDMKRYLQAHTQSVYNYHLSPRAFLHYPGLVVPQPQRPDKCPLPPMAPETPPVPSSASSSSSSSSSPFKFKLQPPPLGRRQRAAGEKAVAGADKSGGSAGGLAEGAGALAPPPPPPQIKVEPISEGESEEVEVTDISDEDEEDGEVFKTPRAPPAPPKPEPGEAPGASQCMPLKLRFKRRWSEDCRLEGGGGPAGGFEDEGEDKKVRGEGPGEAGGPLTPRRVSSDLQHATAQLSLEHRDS
An outline of the steps: (§1)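 In yeast, human transcription factors were expressed with a GST fusion, then pulled down on glutathione beads and given DNA barcodes. Pooled with a tag-only sample, they were exposed to 200 nmole of a 16-mer random double-stranded DNA library (Tris/NaCl/DTT/glycerol buffer, room temperature, 30 min), washed, crosslinked with 0.1% formaldehyde, proximity-ligated using BsaI/T4 ligase for 1 h at 37 °C, PCR-amplified and read on an Illumina NextSeq500. Each hexamer's frequency of reads for a factor, divided by the matching frequency for the tag-only sample, gives the binding signal.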

The target in experiment [2] is T2, ETV3L (Homo sapiens, UniProt Q6ZN32 1-361).
T2 sequence: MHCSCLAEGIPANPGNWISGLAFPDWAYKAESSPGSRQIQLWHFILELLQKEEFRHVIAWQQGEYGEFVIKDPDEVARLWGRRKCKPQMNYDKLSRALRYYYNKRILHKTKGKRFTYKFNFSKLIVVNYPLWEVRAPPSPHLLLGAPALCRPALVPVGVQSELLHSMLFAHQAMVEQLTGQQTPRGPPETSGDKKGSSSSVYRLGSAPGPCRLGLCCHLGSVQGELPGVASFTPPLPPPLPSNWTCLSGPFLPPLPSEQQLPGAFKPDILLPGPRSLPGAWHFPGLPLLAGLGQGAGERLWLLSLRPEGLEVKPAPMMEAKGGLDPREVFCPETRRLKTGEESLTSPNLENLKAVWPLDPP
Summed up:
as §1

Experiment [3] has as its target T3, ETS2 (Homo sapiens, UniProt P15036 1-469).
T3 sequence: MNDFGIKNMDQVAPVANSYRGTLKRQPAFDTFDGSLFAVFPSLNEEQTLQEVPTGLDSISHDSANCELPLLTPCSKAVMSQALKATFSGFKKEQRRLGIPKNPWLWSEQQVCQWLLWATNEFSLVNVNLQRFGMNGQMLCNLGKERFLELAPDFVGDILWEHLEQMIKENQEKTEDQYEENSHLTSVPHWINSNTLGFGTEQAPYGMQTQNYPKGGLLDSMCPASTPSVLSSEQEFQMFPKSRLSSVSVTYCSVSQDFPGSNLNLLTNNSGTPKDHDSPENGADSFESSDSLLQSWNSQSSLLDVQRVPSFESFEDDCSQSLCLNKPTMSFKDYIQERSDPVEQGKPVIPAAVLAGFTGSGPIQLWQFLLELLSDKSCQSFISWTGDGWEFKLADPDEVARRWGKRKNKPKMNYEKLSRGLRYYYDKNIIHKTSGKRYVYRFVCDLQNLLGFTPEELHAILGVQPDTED
An outline of the steps: as §1

Experiment [4] concerns the target T4, SPDEF (Homo sapiens, UniProt O95238 1-335).
T4 sequence: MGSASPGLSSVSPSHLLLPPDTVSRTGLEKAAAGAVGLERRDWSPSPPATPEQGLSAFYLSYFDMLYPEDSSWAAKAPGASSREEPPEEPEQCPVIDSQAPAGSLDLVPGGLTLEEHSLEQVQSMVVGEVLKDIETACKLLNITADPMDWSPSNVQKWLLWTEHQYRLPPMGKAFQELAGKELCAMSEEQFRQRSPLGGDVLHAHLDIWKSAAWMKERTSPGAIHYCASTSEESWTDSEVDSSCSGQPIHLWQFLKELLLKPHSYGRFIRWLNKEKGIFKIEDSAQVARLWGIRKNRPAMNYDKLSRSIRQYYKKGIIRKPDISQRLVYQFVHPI
Summed up: as §1

Experiment [5] addresses T5, ETV7 (Homo sapiens, UniProt Q9Y603 1-341).
T5 sequence: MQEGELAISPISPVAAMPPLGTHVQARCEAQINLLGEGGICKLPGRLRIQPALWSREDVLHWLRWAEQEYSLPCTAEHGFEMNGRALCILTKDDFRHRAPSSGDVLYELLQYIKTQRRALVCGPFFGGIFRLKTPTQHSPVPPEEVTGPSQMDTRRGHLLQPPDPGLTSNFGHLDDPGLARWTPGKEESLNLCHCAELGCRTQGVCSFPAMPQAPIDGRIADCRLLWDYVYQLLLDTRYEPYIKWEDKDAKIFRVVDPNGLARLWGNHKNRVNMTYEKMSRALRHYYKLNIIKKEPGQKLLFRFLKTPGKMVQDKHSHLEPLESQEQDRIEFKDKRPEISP
An outline of the steps: as §1

Experiment [6] concerns the target T6, ELF5 (Homo sapiens, UniProt Q9UKW6-2 1-255).
T6 sequence: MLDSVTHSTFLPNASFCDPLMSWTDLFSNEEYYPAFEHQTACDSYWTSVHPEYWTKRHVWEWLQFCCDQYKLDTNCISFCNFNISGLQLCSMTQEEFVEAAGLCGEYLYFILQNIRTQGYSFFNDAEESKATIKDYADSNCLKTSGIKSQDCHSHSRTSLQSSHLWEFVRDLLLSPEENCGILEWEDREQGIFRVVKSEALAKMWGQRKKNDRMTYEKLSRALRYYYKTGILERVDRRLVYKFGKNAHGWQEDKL
Summed up:
as §1

Experiment [7] concerns the target T7, ETV3 (Homo sapiens, UniProt P41162-2 1-143).
T7 sequence: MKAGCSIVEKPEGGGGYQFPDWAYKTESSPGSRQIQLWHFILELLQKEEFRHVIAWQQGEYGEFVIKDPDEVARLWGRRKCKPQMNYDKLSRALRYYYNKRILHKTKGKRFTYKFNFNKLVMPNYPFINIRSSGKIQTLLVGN
An outline of the steps:
as §1

Experiment [8] addresses ETV6 (Homo sapiens, UniProt P41212 1-452). An outline of the steps:
as §1

Sequence of ETV6 (P41212 whole entry): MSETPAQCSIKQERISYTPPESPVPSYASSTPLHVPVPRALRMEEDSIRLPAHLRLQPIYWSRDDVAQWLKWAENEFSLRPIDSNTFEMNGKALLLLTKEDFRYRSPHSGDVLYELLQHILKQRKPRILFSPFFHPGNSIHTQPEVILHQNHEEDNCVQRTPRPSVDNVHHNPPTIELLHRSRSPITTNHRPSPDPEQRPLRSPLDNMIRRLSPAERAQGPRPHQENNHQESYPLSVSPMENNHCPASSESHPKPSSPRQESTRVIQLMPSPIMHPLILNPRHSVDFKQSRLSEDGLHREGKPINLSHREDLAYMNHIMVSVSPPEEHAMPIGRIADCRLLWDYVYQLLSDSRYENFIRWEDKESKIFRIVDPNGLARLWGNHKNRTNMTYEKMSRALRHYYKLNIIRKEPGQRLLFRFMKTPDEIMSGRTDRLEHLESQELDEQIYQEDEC

On to TTGTAG, for which the binding signal is 1.14 fold enrichment (6-mer frequency, TF over GST control) in experiment [1]; 1.2 fold enrichment (6-mer frequency, TF over GST control) in experiment [2]; 1.17 fold enrichment (6-mer frequency, TF over GST control) in experiment [3]; 1.09 fold enrichment (6-mer frequency, TF over GST control) in experiment [4]; 1.12 fold enrichment (6-mer frequency, TF over GST control) in experiment [5]; 1.1 fold enrichment (6-mer frequency, TF over GST control) in experiment [6]. In addition, the binding signal in experiment [7] is 1.13 fold enrichment (6-mer frequency, TF over GST control); in experiment [8] it was 1.13 fold enrichment (6-mer frequency, TF over GST control).

On to GTTAAG, for which the binding signal in experiment [1] was 1.03 fold enrichment (6-mer frequency, TF over GST control); in experiment [2], 1.01 fold enrichment (6-mer frequency, TF over GST control); in experiment [3], 1.04 fold enrichment (6-mer frequency, TF over GST control); in experiment [4], 1.05 fold enrichment (6-mer frequency, TF over GST control); in experiment [5], 1.02 fold enrichment (6-mer frequency, TF over GST control); in experiment [6] it was 1.07 fold enrichment (6-mer frequency, TF over GST control). The binding signal in experiment [7] is 1.18 fold enrichment (6-mer frequency, TF over GST control); in experiment [8] it was 1.02 fold enrichment (6-mer frequency, TF over GST control).

In the case of CCCACC, the binding signal is 1.16 fold enrichment (6-mer frequency, TF over GST control) in experiment [1]; 1.05 fold enrichment (6-mer frequency, TF over GST control) in experiment [2]; 1.02 fold enrichment (6-mer frequency, TF over GST control) in experiment [3]; 1.12 fold enrichment (6-mer frequency, TF over GST control) in experiment [4]; 1.08 fold enrichment (6-mer frequency, TF over GST control) in experiment [5]; 1.15 fold enrichment (6-mer frequency, TF over GST control) in experiment [6]. Moreover, the binding signal in experiment [7] is 1.06 fold enrichment (6-mer frequency, TF over GST control); in experiment [8], 1.12 fold enrichment (6-mer frequency, TF over GST control).

AAGTAG: the binding signal in experiment [1] is 1.22 fold enrichment (6-mer frequency, TF over GST control); in experiment [2], 1.16 fold enrichment (6-mer frequency, TF over GST control); in experiment [3], 1.31 fold enrichment (6-mer frequency, TF over GST control); in experiment [4] it was 1.07 fold enrichment (6-mer frequency, TF over GST control); in experiment [5], 1.23 fold enrichment (6-mer frequency, TF over GST control); in experiment [6] it was 1.28 fold enrichment (6-mer frequency, TF over GST control). The binding signal in experiment [7] is 1.26 fold enrichment (6-mer frequency, TF over GST control); in experiment [8], 1.28 fold enrichment (6-mer frequency, TF over GST control).

Take TCGATG: the binding signal in experiment [1] is 1.08 fold enrichment (6-mer frequency, TF over GST control); in experiment [2], 1.15 fold enrichment (6-mer frequency, TF over GST control); in experiment [3], 1.03 fold enrichment (6-mer frequency, TF over GST control); in experiment [4] it was 1.07 fold enrichment (6-mer frequency, TF over GST control); in experiment [5] it was 1.17 fold enrichment (6-mer frequency, TF over GST control); in experiment [6], 1.07 fold enrichment (6-mer frequency, TF over GST control). The binding signal in experiment [7] is 1.1 fold enrichment (6-mer frequency, TF over GST control); in experiment [8] it was 1.09 fold enrichment (6-mer frequency, TF over GST control).

As for GTTTAC, the binding signal in experiment [1] was 1.12 fold enrichment (6-mer frequency, TF over GST control); in experiment [2], 1.12 fold enrichment (6-mer frequency, TF over GST control); in experiment [3], 1.13 fold enrichment (6-mer frequency, TF over GST control); in experiment [4] it was 1.12 fold enrichment (6-mer frequency, TF over GST control); in experiment [5], 1.22 fold enrichment (6-mer frequency, TF over GST control); in experiment [6], 1.13 fold enrichment (6-mer frequency, TF over GST control). In addition, the binding signal in experiment [7] is 1.07 fold enrichment (6-mer frequency, TF over GST control); in experiment [8], 1.19 fold enrichment (6-mer frequency, TF over GST control).
